Measurements published in PubChem BioAssay AID1159580 (chemical genetic matrix, 2015).
About 2,000 (36%) of roughly 5,500 compounds were called active. Roughly 18% stayed inconclusive and do not appear here. Cut-off read from the data, not from the text of the source: active = normalized growth mostly below about 0.91 (no sharp cut-off); inconclusive = no clear call, values can overlap the other calls; inactive = mostly above about 0.92. The list shows a part of the results.

Experiment: chemical genetic growth profiling, strain panel (AID 1159580);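 note: tested at 20 µM; growth read once vehicle control cultures reached saturation at 30 °C; 1 = growth at the plate median or of vehicle wells; lower values mean less growth of the strain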
Conditions: S. cerevisiae deletion strains, growth OD

Measured: normalized growth

COc1cccc(OC)c1OCCNCC1CSc2ccccc2O1 (configuration not stated)
inactive: locus YAL040C, strain CLN3, active compounds read low 1.01 | locus YDR363W, strain ESC2, active compounds read low 0.936 | locus YER002W, strain NOP16, active compounds read low 1.01 | locus YJR075W, strain HOC1, active compounds read low 0.985 | locus YMR263W, strain SAP30, active compounds read low 0.995 | locus YMR307W, strain GAS1, active compounds read low 1.01 | locus YNL175C, strain NOP13, active compounds read low 0.986 | locus YNL197C, strain WHI3, active compounds read low 1.02 | locus YNL224C, strain SQS1, active compounds read low 1 | locus YOR083W, strain WHI5 (second series), active compounds read low 0.966 | locus YPL241C, strain CIN2, active compounds read low 1

ONC(=Nc1ccccc1Cl)c1ccccc1Cl
inactive: locus YAR019C, strain CDC15, active compounds read low 0.999 | locus YBL105C, strain PKC1, active compounds read low 0.987 | locus YBR135W, strain CKS1, active compounds read low 0.992 | locus YBR136W, strain MEC1, active compounds read low 0.986 | locus YBR160W, strain CDC28, active compounds read low 0.993 | locus YDL017W, strain CDC7, active compounds read low 0.988 | locus YDL028C, strain MPS1, active compounds read low 0.985 | locus YDL101C, strain DUN1, active compounds read low 0.993 | locus YDL108W, strain KIN28, active compounds read low 0.979 | locus YDL132W, strain cdc53, active compounds read low 0.997 | locus YDL214C, strain PRR2, active compounds read low 0.824 | locus YDR052C, strain DBF4, active compounds read low 0.983 | locus YDR054C, strain cdc34, active compounds read low 0.992 | locus YDR226W, strain ADK1, active compounds read low 0.987 | locus YDR477W, strain SNF1, active compounds read low 0.859 | locus YER123W, strain YCK3, active compounds read low 0.688 | locus YER133W, strain GLC7, active compounds read low 0.833 | locus YFL009W, strain cdc4, active compounds read low 0.999 | locus YFL029C, strain CAK1, active compounds read low 0.996 | locus YFR003C, strain YPI1, active compounds read low 0.989 | locus YFR028C, strain CDC14, active compounds read low 0.997 | locus YGR040W, strain KSS1, active compounds read low 0.81 | locus YGR052W, strain FMP48, active compounds read low 0.786 | locus YGR092W, strain DBF2, active compounds read low 0.839 | locus YHR079C, strain IRE1, active compounds read low 0.889 | locus YHR082C, strain KSP1, active compounds read low 0.829 | locus YHR205W, strain SCH9, active compounds read low 0.875 | locus YIL147C, strain SLN1, active compounds read low 0.983 | locus YJL095W, strain BCK1, active compounds read low 0.697 | locus YJL128C, strain PBS2, active compounds read low 0.95 | locus YJL157C, strain FAR1, active compounds read low 0.785 | locus YJR016C, strain ILV3, active compounds read low 0.986 | locus YJR066W, strain TOR1 (second series), active compounds read low 0.729 | locus YJR066W, strain TOR1, active compounds read low 0.769 | locus YKL048C, strain ELM1, active compounds read low 0.922 | locus YKL067W, strain YNK1, active compounds read low 0.817 | locus YKL101W, strain HSL1, active compounds read low 0.854 | locus YKL193C, strain SDS22, active compounds read low 1 | locus YKL203C, strain TOR2, active compounds read low 0.891 | locus YLR133W, strain CKI1, active compounds read low 0.841 | locus YLR403W, strain SFP1, active compounds read low 0.832 | locus YML070W, strain DAK1, active compounds read low 0.786 | locus YMR001C, strain CDC5, active compounds read low 0.996 | locus YMR205C, strain PFK2 (second series), active compounds read low 0.83 | locus YMR277W, strain FCP1, active compounds read low 1 | locus YNL006W, strain LST8, active compounds read low 0.997 | locus YNL020C, strain ARK1, active compounds read low 0.809 | locus YNL161W, strain CBK1, active compounds read low 0.994 | locus YNL183C, strain NPR1, active compounds read low 0.86 | locus YNL207W, strain RIO2, active compounds read low 0.99 | locus YNL222W, strain SSU72, active compounds read low 0.993 | locus YNL307C, strain MCK1 (second series), active compounds read low 0.811 | locus YOL078W, strain AVO1, active compounds read low 0.993 | locus YOL136C, strain PFK27, active compounds read low 0.806 | locus YOR061W, strain CKA2, active compounds read low 0.69 | locus YOR119C, strain RIO1, active compounds read low 0.886 | locus YOR231W, strain MKK1, active compounds read low 0.836 | locus YOR329C, strain SCD5, active compounds read low 0.998 | locus YPL031C, strain PHO85, active compounds read low 0.824 | locus YPL153C, strain RAD53, active compounds read low 0.777 | locus YPL204W, strain HRR25, active compounds read low 0.859 | locus YPL209C, strain IPL1, active compounds read low 0.992 | locus YPL256C, strain CLN2, active compounds read low 0.904 | locus YPR025C, strain CCL1, active compounds read low 0.993 | locus YPR106W, strain ISR1, active compounds read low 0.99 | locus YPR111W, strain DBF20, active compounds read low 0.994 | strain NNK1, active compounds read low 0.992 | strain TSCII, active compounds read low 0.991
active: locus YFR019W, strain FAB1, active compounds read low 0.714 | locus YHR030C, strain SLT2, active compounds read low 0.731 | locus YLR113W, strain HOG1, active compounds read low 0.839
